The source of these data is PubChem BioAssay.

Assay [1] in a line: liver-stage malaria parasite load reduction – cell-based, known kinase inhibitor set, luminescence, hepatoma host viability (AID 624392).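 Also: infected cells incubated roughly two days before readout.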 Particulars: Plasmodium liver stage in hepatoma cells, luciferase luminescence, concentration not given here; liver cell % of control: measured here: host liver cell viability; parasite % of control: stronger effect = lower value.
A short description of assay [2]: altered dexamethasone sensitivity, NF-kB reporter, cell-based, luciferase, IL-1B stimulus (AID 624486).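 As to percent of negative control (+Dex): 100% = mean signal of vehicle control wells on the plate.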 Particulars: IL-1B + dexamethasone, luminescence; percent of negative control (+Dex): actives lie on both sides, concentration not given here; z-score: measured here: IL-1B alone, no Dex.
Assay [3] in a line: C. elegans survival during P. aeruginosa infection – whole organism (AID 651566).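 Also: tested at 14 µM; sign flipped so higher z means a lower ratio.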 As to conditions: C. elegans killed by P. aeruginosa, survival ratio.
Assay [4] can be described thus: pro-inflammatory signaling induction in mouse macrophages – cell-based, murine, luminescence (AID 652131). Particulars: murine macrophage pro-inflammatory reporter, stronger effect = higher value.
Assay [5] in a line: inducers of IRF3 signaling, differentiated THP-1 – cell-based, PMA-stimulated THP-1, luminescence (AID 1053176). As to conditions: PMA-differentiated THP-1, IRF3 reporter luminescence; stronger effect = higher value.
Assay [6] can be described thus: MELAS cybrid and Rieske KO viability enhancers – cell-based, MELAS cybrids, Rieske KO mouse fibroblasts, CellTiter-Glo, primary screen (AID 1508586;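 active = mean z-score across replicates of 1.96 or higher in either the MELAS or the Rieske mutant cell line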;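 also: z relative to plate mean and SD of compound and empty wells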). As to conditions: low glucose. A general note: ATP-based viability assays read luminescence as a measure of living cells.
A short description of assay [7]: Wnt pathway potentiators raising nuclear beta-catenin – imaging, WNT3A-conditioned medium, mouse C2C12, NPC library, primary screen (AID 1117326; in the data active = nuclear beta-catenin stimulation mostly above about 4.2%, no sharp cut-off; inactive = mostly below about 10%). Particulars: stronger effect = higher value.
A short description of assay [8]: stimulators of insulin release from INS-1E, primary screen, cell-based, 5 mM glucose, NPC library (AID 1117329;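 active = compound raises insulin release from rat beta cells at 5 mM glucose, no numeric limit stated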). Particulars: rat INS-1E insulin secretion, at 10 µM, stronger effect = higher value.
A short description of assay [9]: growth inhibition of GSK3B-pretreated HCT116 cells – cell-based, CellTiter-Glo, 0.2 to 20 µM (AID 1117336;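 active = compounds lowering colon cancer cell viability after pretreatment blocking the GSK3B kinase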). Particulars: HCT116 viability after GSK3B inhibitor, at 20 µM, stronger effect = higher value.
Assay [10] can be described thus: inhibition of endothelial tube formation, primary screen, imaging, VEGF stimulated, CD31 staining, tube area, NPC library (AID 1117340;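 active = compound that reduces growth-factor-driven endothelial tube area in a mixed cell culture, no cutoff stated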). Particulars: VEGF-stimulated ADSC/ECFC co-culture, at 10 µM, stronger effect = higher value.
Assay [11] is described as follows: GLP1 release stimulators, primary, NCI-H716, NPC library (AID 1117341;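 active = compound raises GLP1 secretion from the human gut endocrine cells, with no numeric limit stated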). As to conditions: NCI-H716 cells, at 10 µM, stronger effect = higher value.
A short description of assay [12]: HCT116 colon cancer cell growth inhibition, primary screen, CellTiter-Glo luminescence, NPC library (AID 1117342;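 active = compounds that lower survival of HCT116 colon cancer cells in the luminescence readout, no numeric limit stated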). Particulars: at 20 µM (top of the series).
A short description of assay [13]: reduced SW480 viability measured with CellTiter-Glo, NPC library, primary (AID 1117343;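 active = compounds that lower viability of the colon cancer cells in the luminescence readout, with no numeric limit stated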). As to conditions: CellTiter-Glo luminescence; at 20 µM (top of the series).
Assay [14] in a line: NPC library primary testing for decreased DLD-1 cell viability via CellTiter-Glo (AID 1117346;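 active = compounds that lower survival of DLD-1 colon cancer cells in the luminescence readout, no cutoff given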). Particulars: DLD-1 viability, CellTiter-Glo luminescence; at 20 µM (top of the series).
Where [15] appears, read: MELAS cybrid survival, CellTiter-Glo 48 h, stronger effect = higher value.
[16] abbreviates: Rieske KO mouse fibroblast survival, CellTiter-Glo 72 h.

Active and inactive are the calls of the source. Unless noted, no rule for the calls is given here.

In assay [1], `Fc1ccc(-c2ncn(C3CCNCC3)c2-c2ccnc(Oc3ccccc3)n2)cc1` had a liver cell % of control of 73.1%. Also, the parasite % of control in assay [1] is 120% (inactive). For the same compound, in assay [2], the percent of negative control (+Dex) is 102% (inactive). Besides, the z-score is 0.6 in assay [2]; 0.255 (inactive) in [3]; 0.32 (inactive) in assay [4]; -0.224 (inactive) in assay [6] (setting [15]); -0.286 in [6] (setting [16]). Further, in assay [5], the fraction signal was -0.004 (inactive).

For `COc1ccc2ncn(-c3cc(O[C@H](C)c4ccccc4Cl)c(C(N)=O)s3)c2c1`, the liver cell % of control in assay [1] worked out at 108%. For the same compound, the parasite % of control in [1] is 124% (inactive). For the same compound, in [2], the percent of negative control (+Dex) was 77.5% (inactive). Besides, the z-score in [2] was -2.52; in assay [3] it was 0.63 (inactive); in [4], -1.39 (inactive); in assay [6] (setting [15]) it was -0.983 (inactive); in assay [6] (setting [16]), 0.0827. Further, the fraction signal in assay [5] is -0.0045 (inactive).

Consider `Fc1ccc(-c2ncn(C3CCNCC3)c2-c2ccnc(Oc3ccc(Cl)cc3)n2)cc1`, for which the liver cell % of control in assay [1] was determined as 79.3%. Further, in [1], the parasite % of control was 63.5% (inactive). In addition, in assay [2], the percent of negative control (+Dex) is 103% (inactive). Further, the z-score in [2] was 0.58; in [3], 0.16 (inactive); in assay [4] it was -0.186 (inactive); in assay [6] (setting [15]) it was 0.00888 (inactive); in assay [6] (setting [16]), -0.374. Further, the fraction signal in assay [5] was -0.006 (inactive).

`O=C1NC(=O)C(c2ccccc2Cl)=C1Nc1cc(Cl)c(O)c(Cl)c1` showed a liver cell % of control in assay [1] of 90.9%. The parasite % of control in assay [1] was 128% (inactive). Further, the percent of negative control (+Dex) in assay [2] is 95.5% (inactive). The z-score in assay [2] is 0.49; in assay [3] it was -0.07 (inactive); in [4], 0.319 (inactive); in [6] (setting [15]), -0.0492 (inactive); in assay [6] (setting [16]), -0.159. Moreover, in assay [5], the fraction signal was -0.002 (inactive).

`Fc1ccc(-c2ncn(C3CCNCC3)c2-c2ccnc(Oc3cccc(C(F)(F)F)c3)n2)cc1` displayed a liver cell % of control in assay [1] of 97%. Also, in [1], the parasite % of control was 156% (inactive). Besides, the percent of negative control (+Dex) in assay [2] is 97% (inactive). Moreover, the z-score in assay [2] was 0.355; in assay [3], 0.19 (inactive); in [4] it was -0.64 (inactive); in [6] (setting [15]), -0.429 (inactive); in assay [6] (setting [16]), -0.412. Besides, in assay [5], the fraction signal is 0.0045 (inactive).

Take `N=C(N)n1cccn1`: the nuclear beta-catenin stimulation was 0.3% (inactive) in assay [7] (at 10 µM) and 0% in [7] (stimulation, at 2 µM). Moreover, the insulin secretion stimulation in assay [8] is 9.4% (inactive). Besides, the viability decrease in assay [9] is -5.8% (inactive). Besides, the tube area decrease in [10] is 4.7% (inactive). Moreover, the GLP1 secretion stimulation in [11] is -3.7% (inactive). In addition, the inhibition of viability in assay [12] was 6.5% (inactive). The viability decrease (inhibition) in assay [13] is 16.1% (inactive); in [14] it was -2.6% (inactive).

Turning to `CS(=O)(=O)CCN(CC#N)Cc1ccc(-c2ccc3ncnc(Nc4ccc(OCc5cccc(F)c5)c(Cl)c4)c3c2)o1`, the liver cell % of control in assay [1] worked out at 98.1%. Also, the parasite % of control in assay [1] is 143% (inactive). For the same compound, in assay [2], the percent of negative control (+Dex) was 82% (inactive). The z-score in [2] is -0.4; in assay [3], 0.225 (inactive); in [4], 0.25 (inactive); in assay [6] (setting [15]), -0.391 (inactive); in assay [6] (setting [16]), -0.288. For the same compound, the fraction signal in [5] was 0.001 (inactive).

For the compound `O=[N+]([O-])c1nccn1CO[C@@H](CO)[C@H](O)CO`, the nuclear beta-catenin stimulation in assay [7] (at 10 µM) was -0.2% (inactive); in [7] (stimulation, at 2 µM), -0.8%. Besides, in assay [8], the insulin secretion stimulation is 1.45% (inactive). The viability decrease in [9] is 40% (inactive). Moreover, the tube area decrease in assay [10] was -13.2% (inactive). Further, the GLP1 secretion stimulation in assay [11] was -3.1% (inactive). The inhibition of viability in assay [12] was 7.6% (inactive). Besides, the viability decrease (inhibition) in [13] was 2.3% (inactive); in [14], -5.8% (inactive).

As for `O=S(=O)(CCNCc1ccc(-c2ccc3ncnc(Nc4ccc(OCc5cccc(F)c5)c(Cl)c4)c3c2)o1)c1ccccc1`, the liver cell % of control in assay [1] was 108%. Moreover, the parasite % of control in assay [1] is 102% (inactive). Besides, the percent of negative control (+Dex) in assay [2] is 96.5% (inactive). Further, the z-score is -0.355 in assay [2]; -0.37 (inactive) in assay [3]; 3.07 (inactive) in assay [4]; 0.171 (inactive) in assay [6] (setting [15]); -0.45 in [6] (setting [16]). For the same compound, in assay [5], the fraction signal was -0.004 (inactive).

As for `CCCCC(O)/C=C(C)/C=C/C=C/C(=O)N1CCCC1=O` (centres undefined), the nuclear beta-catenin stimulation in assay [7] (at 10 µM) was -1% (inactive); in assay [7] (stimulation, at 2 µM) it was -0.4%. Further, in [8], the insulin secretion stimulation was 0.3% (inactive). In addition, the viability decrease in [9] is 1.6% (inactive). In [10], the tube area decrease was 17.5% (inactive). In assay [11], the GLP1 secretion stimulation was 1.3% (inactive). Moreover, the inhibition of viability in assay [12] is 37.5% (inactive). For the same compound, the viability decrease (inhibition) in assay [13] was 59.3% (active); in assay [14] it was -19.2% (inactive).

Regarding `O=C(O)c1ccccc1Nc1cc(Cl)ccc1C(=O)O`, the nuclear beta-catenin stimulation was 2% (inactive) in [7] (at 10 µM) and -1.8% in [7] (stimulation, at 2 µM). Further, in assay [8], the insulin secretion stimulation is 0.5% (inactive). Further, the viability decrease in assay [9] was 2.4% (inactive). Besides, in assay [10], the tube area decrease is -18.4% (inactive). The GLP1 secretion stimulation in assay [11] is 0.1% (inactive). For the same compound, the inhibition of viability in assay [12] is -1.2% (inactive). Further, the viability decrease (inhibition) in assay [13] was -23.2% (inactive); in assay [14], -18.7% (inactive).

In the case of `CCC1(c2cnc[nH]2)Cc2ccccc2C1`, the nuclear beta-catenin stimulation was 1.2% (inactive) in assay [7] (at 10 µM) and 1.5% in assay [7] (stimulation, at 2 µM). Further, the insulin secretion stimulation in assay [8] is 13.1% (inactive). In [9], the viability decrease is 38% (inactive). Also, the tube area decrease in assay [10] was 22.4% (inactive). The GLP1 secretion stimulation in assay [11] was -3.3% (inactive). For the same compound, in assay [12], the inhibition of viability is -0.4% (inactive). Besides, the viability decrease (inhibition) was 19.3% (inactive) in [13] and 38.2% (inactive) in [14].

In turn, `COc1cc2ncn(-c3cc(O[C@@H](C)c4ccccc4Cl)c(C(N)=O)s3)c2cc1OC` gave a liver cell % of control in assay [1] of 100%. Moreover, in [1], the parasite % of control was 110% (inactive). The percent of negative control (+Dex) in [2] was 124% (inactive). Moreover, the z-score was 2.36 in assay [2]; -0.555 (inactive) in [3]; -0.639 (inactive) in assay [4]; -0.552 (inactive) in assay [6] (setting [15]); 0.815 in [6] (setting [16]). Further, in assay [5], the fraction signal is -0.002 (inactive).

The compound `N#Cc1c(NC(=O)c2cccc3ccccc23)sc2c1CCCN2C(=O)C1CC1` had a liver cell % of control in [1] of 190%. For the same compound, the parasite % of control in [1] is 15.9% (inactive). For the same compound, in assay [2], the percent of negative control (+Dex) was 106% (inactive). Moreover, the z-score in [2] is -0.12; in assay [3], -0.17 (inactive); in [4] it was -0.734 (inactive); in [6] (setting [15]) it was -0.726 (inactive); in assay [6] (setting [16]), -0.0978. Further, the fraction signal in assay [5] was 0.002 (inactive).

Compound `Cc1ccc(NC(=O)c2ccnc(N3CCOCC3)c2)cc1-c1ccc(C(=O)NCC2CC2)cc1` showed a liver cell % of control in assay [1] of 100%. Further, in [1], the parasite % of control was 95.1% (inactive). The percent of negative control (+Dex) in assay [2] is 102% (inactive). Besides, the z-score is 1.12 in assay [2]; 0.01 (inactive) in assay [3]; -0.216 (inactive) in assay [4]; -0.365 (inactive) in assay [6] (setting [15]); -0.395 in assay [6] (setting [16]). Moreover, the fraction signal in assay [5] is -0.0075 (inactive).

`Fc1ccc(Oc2nccc(-c3c(-c4ccc(F)cc4)ncn3C3CCNCC3)n2)cc1` registered a liver cell % of control in [1] of 104%. In addition, the parasite % of control in [1] was 122% (inactive). Besides, the percent of negative control (+Dex) in assay [2] is 107% (inactive). Also, the z-score in [2] is 1.11; in assay [3], -1.01 (inactive); in assay [4], 7.24 (active); in assay [6] (setting [15]) it was -0.283 (inactive); in assay [6] (setting [16]), -0.391. Further, in [5], the fraction signal is 0 (inactive).
